Common to all, as to experiment: DAPPL (digital affinity profiling via proximity ligation, sequencing); 10 mM Tris-HCl pH 7.5, 50 mM NaCl, 1 mM DTT, 4% glycerol, room temperature, 30 min; GST-TFs on glutathione beads, 16-mer random dsDNA library, 0.1% formaldehyde crosslink after washing; high values mean tight binding
What all share (conditions): protein: recombinant; tags: N-terminal GST; dsDNA, one strand shown

One experiment addresses T1, ERF (Homo sapiens, UniProt P50548 1-548).
T1 sequence: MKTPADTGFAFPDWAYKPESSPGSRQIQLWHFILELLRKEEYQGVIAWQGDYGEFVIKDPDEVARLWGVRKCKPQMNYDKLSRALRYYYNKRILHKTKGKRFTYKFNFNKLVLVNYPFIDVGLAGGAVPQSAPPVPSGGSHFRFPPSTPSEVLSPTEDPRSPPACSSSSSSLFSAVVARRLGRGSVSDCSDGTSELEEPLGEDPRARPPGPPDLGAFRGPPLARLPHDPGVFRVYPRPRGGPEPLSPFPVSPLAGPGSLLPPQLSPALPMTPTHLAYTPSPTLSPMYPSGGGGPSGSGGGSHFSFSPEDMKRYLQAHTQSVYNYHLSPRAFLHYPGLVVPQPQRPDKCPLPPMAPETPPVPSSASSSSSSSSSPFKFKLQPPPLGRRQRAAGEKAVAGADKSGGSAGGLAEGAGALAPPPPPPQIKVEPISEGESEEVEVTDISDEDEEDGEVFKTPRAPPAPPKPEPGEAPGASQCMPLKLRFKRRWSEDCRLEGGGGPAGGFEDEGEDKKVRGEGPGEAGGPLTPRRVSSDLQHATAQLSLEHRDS
In short, it runs like this: (§1)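 Human transcription factors fused to GST were expressed in yeast, captured on glutathione beads, given DNA barcodes and pooled with a GST-only negative control. Pools were incubated with 200 nmole of a 16-mer random double-stranded DNA library in Tris/NaCl/DTT/glycerol buffer at room temperature for 30 min. They were then washed, crosslinked with 0.1% formaldehyde, proximity-ligated (BsaI/T4 ligase, 1 h, 37 °C), PCR-amplified and sequenced on an Illumina NextSeq500. Binding signal is each 6-mer's read frequency for a factor divided by its frequency for the GST control.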

In the next experiment the target is T2, ETV3L (Homo sapiens, UniProt Q6ZN32 1-361).
T2 sequence: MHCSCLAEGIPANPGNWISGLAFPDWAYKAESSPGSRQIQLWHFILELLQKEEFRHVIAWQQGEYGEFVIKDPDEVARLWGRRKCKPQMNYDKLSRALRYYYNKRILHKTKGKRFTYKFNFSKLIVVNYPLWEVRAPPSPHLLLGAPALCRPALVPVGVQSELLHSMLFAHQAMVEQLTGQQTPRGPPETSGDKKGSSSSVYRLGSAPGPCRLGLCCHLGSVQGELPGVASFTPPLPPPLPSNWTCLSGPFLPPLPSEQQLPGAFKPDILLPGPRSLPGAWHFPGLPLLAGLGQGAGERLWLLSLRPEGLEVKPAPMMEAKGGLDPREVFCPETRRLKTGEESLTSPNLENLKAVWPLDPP
In short, it runs like this: as §1

The target of a further experiment is T3, ETS2 (Homo sapiens, UniProt P15036 1-469).
T3 sequence: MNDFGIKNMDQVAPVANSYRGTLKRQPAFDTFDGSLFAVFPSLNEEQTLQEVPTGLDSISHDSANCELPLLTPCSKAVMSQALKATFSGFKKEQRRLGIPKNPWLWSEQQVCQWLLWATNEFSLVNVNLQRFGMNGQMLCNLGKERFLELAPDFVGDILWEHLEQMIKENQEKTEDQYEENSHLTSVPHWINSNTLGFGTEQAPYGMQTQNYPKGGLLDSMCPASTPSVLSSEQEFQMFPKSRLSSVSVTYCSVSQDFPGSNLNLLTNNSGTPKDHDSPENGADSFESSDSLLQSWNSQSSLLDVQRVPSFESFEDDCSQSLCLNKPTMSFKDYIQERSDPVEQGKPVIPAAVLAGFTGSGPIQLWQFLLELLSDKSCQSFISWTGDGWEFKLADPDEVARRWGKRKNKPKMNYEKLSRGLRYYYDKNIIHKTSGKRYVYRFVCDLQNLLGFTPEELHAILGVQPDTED
In short, it runs like this:
as §1

In the next experiment the target is T4, SPDEF (Homo sapiens, UniProt O95238 1-335).
T4 sequence: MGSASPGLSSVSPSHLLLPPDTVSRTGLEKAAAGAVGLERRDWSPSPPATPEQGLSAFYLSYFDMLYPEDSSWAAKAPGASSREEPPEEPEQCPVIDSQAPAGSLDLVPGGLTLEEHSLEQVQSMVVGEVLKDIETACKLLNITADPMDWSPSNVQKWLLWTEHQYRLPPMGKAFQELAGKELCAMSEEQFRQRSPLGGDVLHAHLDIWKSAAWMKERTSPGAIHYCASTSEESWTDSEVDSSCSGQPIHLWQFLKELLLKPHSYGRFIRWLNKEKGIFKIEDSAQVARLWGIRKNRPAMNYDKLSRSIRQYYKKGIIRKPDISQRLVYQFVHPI
In short, it runs like this:
as §1

For another experiment, the target named is T5, ETV7 (Homo sapiens, UniProt Q9Y603 1-341).
T5 sequence: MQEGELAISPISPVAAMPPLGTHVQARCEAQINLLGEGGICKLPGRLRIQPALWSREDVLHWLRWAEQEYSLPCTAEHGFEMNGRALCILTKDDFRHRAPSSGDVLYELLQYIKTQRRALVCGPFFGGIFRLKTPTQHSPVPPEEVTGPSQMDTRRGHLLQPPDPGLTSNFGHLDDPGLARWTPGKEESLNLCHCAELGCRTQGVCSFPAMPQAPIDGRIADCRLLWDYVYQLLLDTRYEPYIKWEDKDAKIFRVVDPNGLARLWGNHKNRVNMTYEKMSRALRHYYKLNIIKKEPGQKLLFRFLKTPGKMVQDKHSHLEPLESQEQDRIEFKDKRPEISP
In short, it runs like this: as §1

A further experiment has as its target T6, ELF5 (Homo sapiens, UniProt Q9UKW6-2 1-255).
T6 sequence: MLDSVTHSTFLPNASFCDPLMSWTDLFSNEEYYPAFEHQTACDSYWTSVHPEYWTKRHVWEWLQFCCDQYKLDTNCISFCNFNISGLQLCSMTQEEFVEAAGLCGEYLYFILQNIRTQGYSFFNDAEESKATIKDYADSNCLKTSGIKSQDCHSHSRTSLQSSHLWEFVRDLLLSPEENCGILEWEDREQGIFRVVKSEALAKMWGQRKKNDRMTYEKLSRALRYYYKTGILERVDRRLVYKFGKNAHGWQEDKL
In outline:
as §1

Another experiment concerns the target T7, ETV3 (Homo sapiens, UniProt P41162-2 1-143).
T7 sequence: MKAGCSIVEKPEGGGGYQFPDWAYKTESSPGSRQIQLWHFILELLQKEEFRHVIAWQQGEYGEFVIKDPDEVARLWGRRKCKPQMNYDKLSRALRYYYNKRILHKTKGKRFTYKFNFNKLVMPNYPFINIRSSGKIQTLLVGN
In outline:
as §1

In a further experiment the target is ETV6 (Homo sapiens, UniProt P41212 1-452). In short, it runs like this:
as §1

We go through eight sequences from publication PMC7862700, “An all-to-all approach to the identification of sequence-specific readers for epigenetic DNA modifications on cytosine”.

Sequence of ETV6 (P41212 whole entry): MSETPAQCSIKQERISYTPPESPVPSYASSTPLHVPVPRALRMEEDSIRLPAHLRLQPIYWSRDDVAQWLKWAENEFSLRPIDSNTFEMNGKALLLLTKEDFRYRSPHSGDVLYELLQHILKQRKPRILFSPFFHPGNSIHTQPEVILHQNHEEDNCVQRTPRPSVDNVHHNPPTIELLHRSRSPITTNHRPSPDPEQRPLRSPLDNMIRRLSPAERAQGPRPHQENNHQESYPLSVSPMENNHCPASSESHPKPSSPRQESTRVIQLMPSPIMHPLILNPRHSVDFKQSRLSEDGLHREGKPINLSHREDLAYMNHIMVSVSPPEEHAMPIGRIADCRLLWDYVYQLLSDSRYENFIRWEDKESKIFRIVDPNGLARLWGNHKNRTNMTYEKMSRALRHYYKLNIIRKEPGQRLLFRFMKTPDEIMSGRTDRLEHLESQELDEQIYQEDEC

For GAAGCG, the binding signal in the experiment with ERF is 1.29 fold enrichment (6-mer frequency, TF over GST control); with ETV3L it was 1.32 fold enrichment (6-mer frequency, TF over GST control); with ETS2, 1.33 fold enrichment (6-mer frequency, TF over GST control); with SPDEF it was 1.29 fold enrichment (6-mer frequency, TF over GST control); in the experiment with ETV7, 1.36 fold enrichment (6-mer frequency, TF over GST control); with ELF5 it was 1.35 fold enrichment (6-mer frequency, TF over GST control). For the same sequence, the binding signal in the experiment with ETV3 was 1.36 fold enrichment (6-mer frequency, TF over GST control); with ETV6, 1.43 fold enrichment (6-mer frequency, TF over GST control).

As to ATAGCT, the binding signal with ERF was 1.2 fold enrichment (6-mer frequency, TF over GST control); in the experiment with ETV3L, 1.13 fold enrichment (6-mer frequency, TF over GST control); with ETS2, 1.1 fold enrichment (6-mer frequency, TF over GST control); in the experiment with SPDEF it was 1.07 fold enrichment (6-mer frequency, TF over GST control); with ETV7, 1.31 fold enrichment (6-mer frequency, TF over GST control); with ELF5 it was 1.07 fold enrichment (6-mer frequency, TF over GST control). Also, the binding signal was 1.12 fold enrichment (6-mer frequency, TF over GST control) with ETV3 and 1.13 fold enrichment (6-mer frequency, TF over GST control) with ETV6.

On to CGTCTC, for which the binding signal in the experiment with ERF was 1.49 fold enrichment (6-mer frequency, TF over GST control); with ETV3L it was 1.71 fold enrichment (6-mer frequency, TF over GST control); with ETS2, 1.58 fold enrichment (6-mer frequency, TF over GST control); with SPDEF, 1.35 fold enrichment (6-mer frequency, TF over GST control); with ETV7, 1.44 fold enrichment (6-mer frequency, TF over GST control); in the experiment with ELF5 it was 1.38 fold enrichment (6-mer frequency, TF over GST control). Besides, the binding signal is 1.48 fold enrichment (6-mer frequency, TF over GST control) with ETV3 and 1.46 fold enrichment (6-mer frequency, TF over GST control) with ETV6.

Take TATCTA: the binding signal in the experiment with ERF was 1.27 fold enrichment (6-mer frequency, TF over GST control); in the experiment with ETV3L it was 1.18 fold enrichment (6-mer frequency, TF over GST control); with ETS2 it was 1.26 fold enrichment (6-mer frequency, TF over GST control); in the experiment with SPDEF, 1.23 fold enrichment (6-mer frequency, TF over GST control); with ETV7 it was 1.26 fold enrichment (6-mer frequency, TF over GST control); in the experiment with ELF5, 1.18 fold enrichment (6-mer frequency, TF over GST control). Also, the binding signal with ETV3 is 1.29 fold enrichment (6-mer frequency, TF over GST control); with ETV6 it was 1.28 fold enrichment (6-mer frequency, TF over GST control).

In the case of CTCGCG, the binding signal was 1.41 fold enrichment (6-mer frequency, TF over GST control) in the experiment with ERF; 1.44 fold enrichment (6-mer frequency, TF over GST control) with ETV3L; 1.47 fold enrichment (6-mer frequency, TF over GST control) with ETS2; 1.4 fold enrichment (6-mer frequency, TF over GST control) with SPDEF; 1.38 fold enrichment (6-mer frequency, TF over GST control) with ETV7; 1.42 fold enrichment (6-mer frequency, TF over GST control) in the experiment with ELF5. Also, the binding signal was 1.42 fold enrichment (6-mer frequency, TF over GST control) in the experiment with ETV3 and 1.36 fold enrichment (6-mer frequency, TF over GST control) in the experiment with ETV6.

Regarding AATGGG, the binding signal is 1.16 fold enrichment (6-mer frequency, TF over GST control) with ERF; 1.15 fold enrichment (6-mer frequency, TF over GST control) with ETV3L; 1.19 fold enrichment (6-mer frequency, TF over GST control) with ETS2; 1.12 fold enrichment (6-mer frequency, TF over GST control) with SPDEF; 1.2 fold enrichment (6-mer frequency, TF over GST control) in the experiment with ETV7; 1.2 fold enrichment (6-mer frequency, TF over GST control) in the experiment with ELF5. For the same sequence, the binding signal is 1.19 fold enrichment (6-mer frequency, TF over GST control) with ETV3 and 1.2 fold enrichment (6-mer frequency, TF over GST control) in the experiment with ETV6.

Regarding ACCCGA, the binding signal is 1.22 fold enrichment (6-mer frequency, TF over GST control) with ERF; 1.05 fold enrichment (6-mer frequency, TF over GST control) with ETV3L; 1.07 fold enrichment (6-mer frequency, TF over GST control) in the experiment with ETS2; 1.03 fold enrichment (6-mer frequency, TF over GST control) with SPDEF; 1.11 fold enrichment (6-mer frequency, TF over GST control) with ETV7; 1.01 fold enrichment (6-mer frequency, TF over GST control) with ELF5. The binding signal in the experiment with ETV3 was 1.05 fold enrichment (6-mer frequency, TF over GST control); with ETV6, 1.04 fold enrichment (6-mer frequency, TF over GST control).

Take AACATG: the binding signal was 1.21 fold enrichment (6-mer frequency, TF over GST control) with ERF; 1.17 fold enrichment (6-mer frequency, TF over GST control) with ETV3L; 1.14 fold enrichment (6-mer frequency, TF over GST control) with ETS2; 1.11 fold enrichment (6-mer frequency, TF over GST control) in the experiment with SPDEF; 1.05 fold enrichment (6-mer frequency, TF over GST control) in the experiment with ETV7; 1.15 fold enrichment (6-mer frequency, TF over GST control) with ELF5. Moreover, the binding signal is 1.11 fold enrichment (6-mer frequency, TF over GST control) with ETV3 and 1.25 fold enrichment (6-mer frequency, TF over GST control) with ETV6.
